Experimental data: ChEMBL document CHEMBL3988442, “University of Dundee, Small-Polar-MMV Screening Library” (2021)
For some assays here: Entries with a potency or affinity are not part of this list.

What was measured:
Set-up in all cases: scale not given: direction of the effect not stated beside the values
[1] = target: Protein translocase subunit SecA (Escherichia coli (strain K12)) (UniProt P10408); test: Assay to Identify E. coli SecA ATPase Inhibitors; type: functional; details: 30 µM
[2] = target: T1, Ubiquitin-activating enzyme e1, putative (Leishmania donovani (strain BPK282A1)) (UniProt E9BSI1); test: Leishmania donovani Ubiquitin Activating Enzyme (LdE1); type: functional; details: 30 µM
T1 sequence (whole entry): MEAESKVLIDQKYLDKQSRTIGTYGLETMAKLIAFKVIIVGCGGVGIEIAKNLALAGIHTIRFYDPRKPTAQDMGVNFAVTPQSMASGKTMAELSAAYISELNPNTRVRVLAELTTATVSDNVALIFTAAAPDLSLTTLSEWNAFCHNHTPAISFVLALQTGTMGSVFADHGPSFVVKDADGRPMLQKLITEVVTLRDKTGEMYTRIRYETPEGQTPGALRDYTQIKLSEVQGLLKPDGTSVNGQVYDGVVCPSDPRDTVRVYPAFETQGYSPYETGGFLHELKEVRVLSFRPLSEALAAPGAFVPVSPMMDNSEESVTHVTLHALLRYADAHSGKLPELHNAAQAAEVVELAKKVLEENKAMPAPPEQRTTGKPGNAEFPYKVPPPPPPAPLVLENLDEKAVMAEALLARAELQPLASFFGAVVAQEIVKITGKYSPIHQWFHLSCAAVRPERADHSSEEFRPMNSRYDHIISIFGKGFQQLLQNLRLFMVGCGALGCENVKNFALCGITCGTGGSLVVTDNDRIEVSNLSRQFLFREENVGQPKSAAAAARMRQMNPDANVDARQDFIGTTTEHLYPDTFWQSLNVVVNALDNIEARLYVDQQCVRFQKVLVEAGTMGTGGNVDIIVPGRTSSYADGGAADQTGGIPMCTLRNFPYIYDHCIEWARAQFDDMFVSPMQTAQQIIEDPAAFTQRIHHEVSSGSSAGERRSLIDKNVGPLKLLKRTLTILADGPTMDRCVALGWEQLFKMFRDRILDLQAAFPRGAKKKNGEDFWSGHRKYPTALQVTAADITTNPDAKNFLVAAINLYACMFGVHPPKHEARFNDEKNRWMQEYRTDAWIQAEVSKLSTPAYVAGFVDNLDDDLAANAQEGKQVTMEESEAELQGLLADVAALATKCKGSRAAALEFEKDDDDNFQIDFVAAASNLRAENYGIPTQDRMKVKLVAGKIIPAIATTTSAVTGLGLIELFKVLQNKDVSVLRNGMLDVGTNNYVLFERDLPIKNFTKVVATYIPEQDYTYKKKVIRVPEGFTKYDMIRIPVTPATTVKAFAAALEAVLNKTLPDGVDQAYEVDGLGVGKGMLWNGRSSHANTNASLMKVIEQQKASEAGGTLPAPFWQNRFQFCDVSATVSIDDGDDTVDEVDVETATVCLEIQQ

[3] = target: AMP-activated protein kinase, AMPK (Homo sapiens) (UniProt P54646+O43741+P54619+Q9UGJ0+Q9Y478+Q13131+Q9UGI9); test: AMP-dependent Kinase enzyme assay. An in vitro enzyme assay that detects ADP turnover that is directly proportional to AMPK activity. This uses naive AMPK that is activated during the assay with MK-8722; type: functional; details: 30 µM
[4] = target: Sialic acid-binding Ig-like lectin 9 (Homo sapiens) (UniProt Q9Y336); test: Hs-Siglec9 ALPHAscreen SOP 20170721; details: 10 µM
Chain of Sialic acid-binding Ig-like lectin 9 (Homo sapiens) (Q9Y336 whole entry): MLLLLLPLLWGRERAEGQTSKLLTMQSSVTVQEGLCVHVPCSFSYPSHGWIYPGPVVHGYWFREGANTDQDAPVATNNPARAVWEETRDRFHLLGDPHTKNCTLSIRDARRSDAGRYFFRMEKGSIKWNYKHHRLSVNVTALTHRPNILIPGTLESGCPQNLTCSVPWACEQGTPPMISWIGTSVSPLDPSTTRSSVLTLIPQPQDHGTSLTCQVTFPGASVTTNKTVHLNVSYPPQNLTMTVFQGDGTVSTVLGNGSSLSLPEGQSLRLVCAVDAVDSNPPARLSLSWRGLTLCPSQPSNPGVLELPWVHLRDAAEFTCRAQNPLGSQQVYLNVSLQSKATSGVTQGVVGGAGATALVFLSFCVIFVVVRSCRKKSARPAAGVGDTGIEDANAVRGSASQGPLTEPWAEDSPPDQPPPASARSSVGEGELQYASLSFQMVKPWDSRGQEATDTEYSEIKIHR

Trypanosoma cruzi = test: Trypanosoma cruzi phosphomannomutase and mannose-1-phosphate guanylyltransferase assay; type: functional; details: 10 µM
[5] = target: T2, Arginase-2, mitochondrial (Homo sapiens) (UniProt P78540); test: in vitro enzyme assay to detect the production of urea directly proportional to the activity of Arginase II; type: functional; details: 33.3 µM; also: in the data most compounds retested in dose-response had high values
T2 sequence (whole entry): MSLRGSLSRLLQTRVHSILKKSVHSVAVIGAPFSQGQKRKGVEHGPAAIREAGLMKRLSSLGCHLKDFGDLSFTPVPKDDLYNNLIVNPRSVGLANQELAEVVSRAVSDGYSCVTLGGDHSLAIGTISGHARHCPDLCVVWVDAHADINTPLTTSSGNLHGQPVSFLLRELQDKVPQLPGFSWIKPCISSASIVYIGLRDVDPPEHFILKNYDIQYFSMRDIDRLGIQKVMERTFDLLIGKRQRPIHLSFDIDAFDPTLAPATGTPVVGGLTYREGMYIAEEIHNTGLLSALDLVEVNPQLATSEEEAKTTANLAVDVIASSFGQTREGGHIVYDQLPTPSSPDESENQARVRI

[6] = target: T3, Proteasome subunit beta (Trypanosoma cruzi) (UniProt O96673); test: Trypanosoma cruzi proteasome chymotrypsin-like activity (TcProtChymo) assay.; also: in the data most compounds retested in dose-response had high values; type: functional; details: 9.37 µM
T3 sequence (whole entry): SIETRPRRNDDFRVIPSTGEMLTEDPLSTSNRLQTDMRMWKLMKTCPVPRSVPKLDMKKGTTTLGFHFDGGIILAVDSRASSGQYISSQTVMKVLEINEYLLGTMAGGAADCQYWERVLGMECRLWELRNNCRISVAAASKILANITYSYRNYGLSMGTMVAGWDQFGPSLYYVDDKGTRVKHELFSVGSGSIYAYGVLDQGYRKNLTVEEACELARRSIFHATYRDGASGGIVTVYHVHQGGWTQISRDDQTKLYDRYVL

Homo sapiens = species: Homo sapiens; test: To identify inhibition of the IFN signalling (Jak-Stat) pathway via expression of an eGFP reporter gene under the control of an IFN-stimulated response element (ISRE) containing MxA promoter.; type: functional; details: 30 µM
[7] = target: T4, Tyrosyl-tRNA synthetase, putative (Trypanosoma cruzi (strain CL Brener)) (UniProt Q4DSP6); test: Trypanosoma cruzi tyrosyl tRNA synthetase (TcYRS) _High Tyrosine SOP; type: functional; details: 30 µM; also: in the data most compounds retested in dose-response had high values
T4 sequence (whole entry): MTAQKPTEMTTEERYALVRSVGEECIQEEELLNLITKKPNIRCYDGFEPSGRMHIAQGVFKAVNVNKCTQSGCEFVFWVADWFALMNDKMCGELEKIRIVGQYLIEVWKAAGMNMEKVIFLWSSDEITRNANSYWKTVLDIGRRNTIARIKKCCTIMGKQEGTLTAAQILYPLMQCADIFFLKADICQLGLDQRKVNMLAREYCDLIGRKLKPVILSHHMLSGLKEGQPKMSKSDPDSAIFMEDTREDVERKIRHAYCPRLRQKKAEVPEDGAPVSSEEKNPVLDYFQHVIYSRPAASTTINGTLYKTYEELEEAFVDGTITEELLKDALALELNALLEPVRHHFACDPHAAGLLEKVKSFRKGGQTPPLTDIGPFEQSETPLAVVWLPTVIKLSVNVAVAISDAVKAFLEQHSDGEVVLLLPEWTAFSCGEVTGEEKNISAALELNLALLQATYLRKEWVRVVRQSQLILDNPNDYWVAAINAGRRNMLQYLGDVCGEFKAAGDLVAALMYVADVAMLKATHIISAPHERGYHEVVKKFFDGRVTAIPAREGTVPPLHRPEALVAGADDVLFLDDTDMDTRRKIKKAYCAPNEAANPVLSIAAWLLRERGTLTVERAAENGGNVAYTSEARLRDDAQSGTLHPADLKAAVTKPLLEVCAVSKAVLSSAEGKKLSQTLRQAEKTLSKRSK

[8] = target: T4, Tyrosyl-tRNA synthetase, putative (Trypanosoma cruzi (strain CL Brener)); test: Trypanosoma cruzi tyrosyl tRNA synthetase (TcYRS) SOP; type: functional; details: 30 µM
[9] = target: Chromo domain-containing protein 1 (Saccharomyces cerevisiae (strain ATCC 204508 / S288c) (Baker's yeast)) (UniProt P32657); test: ScCHD-1 Enzyme Inhibition Assay; type: functional; details: 30 µM; also: in the data most compounds retested in dose-response had high values
Chain of Chromo domain-containing protein 1 (Saccharomyces cerevisiae (strain ATCC 204508 / S288c) (Baker's yeast)) (P32657 whole entry, the tested form may be a part): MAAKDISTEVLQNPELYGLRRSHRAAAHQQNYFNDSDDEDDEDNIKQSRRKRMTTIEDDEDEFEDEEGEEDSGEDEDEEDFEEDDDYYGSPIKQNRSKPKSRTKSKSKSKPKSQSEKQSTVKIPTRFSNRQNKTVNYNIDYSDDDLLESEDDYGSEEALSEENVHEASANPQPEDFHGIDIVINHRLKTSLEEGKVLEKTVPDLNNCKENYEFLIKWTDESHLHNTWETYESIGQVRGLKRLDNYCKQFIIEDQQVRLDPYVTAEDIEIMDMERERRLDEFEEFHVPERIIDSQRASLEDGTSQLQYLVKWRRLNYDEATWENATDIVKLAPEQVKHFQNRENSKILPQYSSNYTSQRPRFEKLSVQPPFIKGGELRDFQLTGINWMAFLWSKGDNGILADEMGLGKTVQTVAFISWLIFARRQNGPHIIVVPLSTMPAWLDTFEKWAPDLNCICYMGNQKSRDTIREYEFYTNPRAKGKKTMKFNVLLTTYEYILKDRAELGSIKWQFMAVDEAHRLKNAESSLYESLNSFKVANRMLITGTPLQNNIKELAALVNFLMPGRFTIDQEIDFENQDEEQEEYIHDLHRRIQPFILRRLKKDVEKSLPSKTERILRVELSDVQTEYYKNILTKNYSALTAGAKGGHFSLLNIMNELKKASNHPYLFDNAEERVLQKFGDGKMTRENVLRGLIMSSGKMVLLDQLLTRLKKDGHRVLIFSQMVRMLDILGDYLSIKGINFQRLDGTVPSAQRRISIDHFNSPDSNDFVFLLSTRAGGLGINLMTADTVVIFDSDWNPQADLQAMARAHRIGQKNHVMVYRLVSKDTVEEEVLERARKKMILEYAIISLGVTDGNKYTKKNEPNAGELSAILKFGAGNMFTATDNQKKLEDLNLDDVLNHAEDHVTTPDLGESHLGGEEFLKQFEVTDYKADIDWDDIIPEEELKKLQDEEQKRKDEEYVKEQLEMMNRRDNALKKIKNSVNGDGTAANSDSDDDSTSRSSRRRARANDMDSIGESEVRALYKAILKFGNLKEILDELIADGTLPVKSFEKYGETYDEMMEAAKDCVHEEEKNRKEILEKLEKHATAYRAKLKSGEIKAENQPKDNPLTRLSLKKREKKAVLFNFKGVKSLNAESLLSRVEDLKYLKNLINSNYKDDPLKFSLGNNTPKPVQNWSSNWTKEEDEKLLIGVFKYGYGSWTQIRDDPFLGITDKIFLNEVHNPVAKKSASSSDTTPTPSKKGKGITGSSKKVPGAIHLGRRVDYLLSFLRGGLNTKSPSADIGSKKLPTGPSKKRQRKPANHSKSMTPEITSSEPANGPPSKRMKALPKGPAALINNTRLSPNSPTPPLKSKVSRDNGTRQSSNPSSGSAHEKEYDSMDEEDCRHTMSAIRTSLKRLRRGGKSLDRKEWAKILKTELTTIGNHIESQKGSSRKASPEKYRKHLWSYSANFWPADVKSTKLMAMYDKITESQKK

Chain of Protein translocase subunit SecA (Escherichia coli (strain K12)) (P10408 whole entry): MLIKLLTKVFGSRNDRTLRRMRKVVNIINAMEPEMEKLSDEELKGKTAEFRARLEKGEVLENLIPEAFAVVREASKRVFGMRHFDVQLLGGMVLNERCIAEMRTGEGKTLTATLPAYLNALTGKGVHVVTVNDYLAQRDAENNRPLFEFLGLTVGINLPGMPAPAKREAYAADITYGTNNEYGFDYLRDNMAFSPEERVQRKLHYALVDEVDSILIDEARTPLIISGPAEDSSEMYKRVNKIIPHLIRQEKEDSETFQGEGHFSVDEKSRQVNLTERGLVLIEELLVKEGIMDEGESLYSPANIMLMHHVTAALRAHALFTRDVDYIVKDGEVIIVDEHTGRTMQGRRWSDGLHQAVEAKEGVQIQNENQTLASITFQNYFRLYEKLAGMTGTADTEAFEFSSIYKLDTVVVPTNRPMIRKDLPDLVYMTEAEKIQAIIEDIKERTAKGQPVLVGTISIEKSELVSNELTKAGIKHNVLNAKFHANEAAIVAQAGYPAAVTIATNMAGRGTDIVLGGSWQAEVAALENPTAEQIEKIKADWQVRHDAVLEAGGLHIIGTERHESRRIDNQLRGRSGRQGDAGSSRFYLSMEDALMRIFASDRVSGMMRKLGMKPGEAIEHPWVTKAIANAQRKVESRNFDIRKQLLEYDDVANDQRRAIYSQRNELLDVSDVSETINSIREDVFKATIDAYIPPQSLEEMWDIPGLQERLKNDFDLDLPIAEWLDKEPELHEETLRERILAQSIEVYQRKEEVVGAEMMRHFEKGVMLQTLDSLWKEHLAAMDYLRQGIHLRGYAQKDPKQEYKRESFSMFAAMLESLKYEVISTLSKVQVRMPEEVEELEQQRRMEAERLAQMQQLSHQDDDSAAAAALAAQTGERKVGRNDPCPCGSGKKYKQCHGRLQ

| SMILES | Percent Effect [1] | Percent Effect [2] | Percent Effect [3] | Percent Effect [4] | Percent Effect (Trypanosoma cruzi) | Percent Effect [5] | Percent Effect [6] | Percent Effect (Homo sapiens) | Percent Effect [7] | Percent Effect [8] | Percent Effect [9] |
| --- | --- | --- | --- | --- | --- | --- | --- | --- | --- | --- | --- |
| COC(=O)C(C)(C)NC(=O)C1CC(=O)N(C2CCCC2)C1 (configuration not stated) | -0.563% | 11% | -0.48% | 5.96% | 3.17% | -2.79% | 9.85% | 26.3% | 11.5% | 25.9% | -1.54% |
| CCC1CN(CCC(=O)N(C)C)CCN1CCOC (configuration not stated) | -1.46% | 16.2% | -11.9% | 3.32% | 2.74% | -0.401% | 5.04% | -13.9% | 8.37% | 25.9% | -3.8% |
| Cc1[nH]ncc1CCCNC(=O)Nc1ccc(C#N)cc1 | -1.53% | 5.41% | 8.53% | 1.92% | 3.28% | 2.38% | 7.41% | 15.2% | 7.94% | 9.76% | -1.92% |
| c1cnn(CCN2CCOC(Cn3cncn3)C2)c1 (configuration not stated) | -1.82% | 17.7% | -6.27% | -8.37% | -0.283% | 3.8% | 14.3% | -0.00724% | 10.3% | 24.1% | -9.31% |
| COc1cccc(CCC2CCCN(C(=O)C3=NN(C)C(=O)CC3)C2)c1 (configuration not stated) | -0.975% | -10.8% | -2.43% | -1.4% | -3.28% | 0.952% | 3.79% | 6.9% | 3.7% | 4.88% | -1.44% |
| O=C(c1ccc(-n2cccn2)nc1)N1CCC(Nc2cccnn2)CC1 | -8.1% | 10.4% | 4.61% | 12.7% | 1.47% | 0.632% | 12.8% | 5.75% | 6.67% | 9.41% | -8.74% |
| CCn1cc(CN2CCC(c3nnc(CN(C)C)n3CC)CC2)cn1 | 0.381% | 10.4% | 3.2% | 6.14% | -4.03% | -1.38% | 14% | 4.82% | 2.15% | 6.17% | 0.0159% |
| O=C(CCc1cscn1)N1CCCC(n2ccnc2)C1 (configuration not stated) | -6.32% | 1.27% | 6.89% | -0.321% | -2.36% | 0.645% | 0.343% | -13.2% | 8.33% | 5.06% | -12.3% |
| CC(C)(C#N)C(=O)N1CCCC(c2cc(C(F)(F)F)[nH]n2)C1 (configuration not stated) | -6.75% | 16.2% | -6.25% | 19.3% | 3.44% | -2.03% | 4.85% | 14.8% | 2.97% | 11% | -8.63% |
| CC(C)COCC(NC(=O)c1ccccn1)c1ccco1 (configuration not stated) | -2.06% | 13.5% | -1.56% | 0.407% | 4.62% | -8.02% | 5.04% | 5.29% | 9.36% | 16.1% | -8.79% |
| O=S1(=O)N=C(SCc2ccc(Cl)cc2)Nc2ccc(F)cc21 | -2.41% | -7.79% | -5.17% | -2.88% | -1.08% | 1.94% | 13.8% | 21.9% | -6.35% | -8.97% | -10.5% |
| CNS(=O)(=O)c1ccc(C(=O)NCCc2ccccn2)cc1 | -1.2% | 13.2% | -0.141% | 1.24% | -0.28% | -5.4% | 10.2% | -22.9% | 7.39% | 16.1% | -7.59% |
| Cc1csc(CN2CC[C@H]3C[C@H](c4nnc(C)[nH]4)O[C@@H]3C2)n1 | 1.54% | 16.4% | 0.599% | 0.797% | -0.397% | 2.4% | 9.33% | 17.3% | 3.12% | -102% | -5.22% |
| O=C(C[C@@H]1COC[C@H]2CN(Cc3ccc(F)cc3)C[C@@H]12)N1CCCCO1 | -4.42% | 6.67% | 4.91% | 6.17% | -2.36% | -0.176% | 16.1% | 19% | 2.12% | 7.69% | -5.03% |
| Cc1cccc(-c2noc(CN3CCCC(Cn4cncn4)C3)n2)c1 (configuration not stated) | -6.12% | 20.2% | -9.05% | 10.8% | 8.59% | 3.04% | 5.16% | 5.05% | 6.4% | 21.5% | -4.86% |
| CC(C)Cc1ccc(S(=O)(=O)Nc2ccc(=O)n(C)c2)cc1 | -3.52% | 25.3% | -59.7% | -2.55% | 3.31% | 0% | 15.5% | 69% | 6.4% | 21.5% | -7.97% |
| CCN(CC)CCNC(=O)c1ccn(COc2cc(C)cc(C)c2)n1 | -1.61% | 9.33% | 0.388% | 2.31% | -0.197% | -8.28% | 21.4% | 0.95% | 6.35% | 15.4% | -9.92% |
| CCc1nc(CN(CC(N)=O)C(C)C)cs1 | -2.67% | 17.7% | 0.603% | 3.91% | 1.23% | -1.14% | 7.78% | 7.33% | 10.3% | 21.5% | -2.93% |
| CCc1csc(C2CCCN(C(=O)C3=NN(CC)C(=O)CC3)C2)n1 (configuration not stated) | -3.73% | 7.79% | -3.68% | 5.23% | 6.37% | 2.13% | -5.07% | 11.1% | 4.85% | 12.2% | -7.52% |
| CS(=O)(=O)N1CCN(CC(O)COc2ccc(F)cc2)CC1 (configuration not stated) | -0.431% | 10.4% | 2.55% | -2.66% | -4.02% | 0.632% | 11.4% | 26.8% | 2.86% | 21.2% | -16.1% |
| O=C(NCc1ccco1)[C@H]1C[C@H]2OCC[C@H]2N(C(=O)c2ccncc2)C1 | -2.12% | -2.67% | 11.1% | 21.8% | 0.193% | -50% | 7.18% | -21.2% | 3.12% | 2.5% | -1.86% |
| Cc1nn(C)c2c(N3CCN(C(=O)NC4CCCCC4)CC3)ncnc12 | -1.64% | 9.33% | -2.22% | -3.41% | -5.5% | 0.528% | 11.7% | 0.346% | 2.12% | 5.13% | -10.1% |
